{
  "source": "PubChem BioAssay (NCI)",
  "note": "Compounds without any hit were thinned out: in the full panel of roughly 83,000, 20% have a hit.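 Treatment: one concentration, 48 hours, 96-well format. Scoring: percent growth, with anything below 10 considered active.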 Calls of active or inactive are those of the source.",
  "data": [
    {"system": "HCT-116 colon", "assay": "NCI-60 one-dose screen, 48 h (100 = growth as untreated, 0 = no growth, -100 = all killed)", "conditions": "10 µM unless noted", "description": "Growth inhibition of the HCT-116 human tumor cell line is measured as a screen for anti-cancer activity. Cells are grown in 96 well plates and exposed to the test compound for 48 hours. Compounds are tested at a single concentration, which is 10^-5 M for most compounds. The reported endpoint is percent growth (GI% or GIPRCNT), where numbers from 0 - 100% represent growth inhibition, and numbers from -100% - 0 represent cell death. For example, a value of 40 represents 60% growth inhibition. A value of 0 means no net growth occurred over the course of the experiment. A value of -40 indicates 40% of cells at the beginning of the experiment died by the end of the experiment. A value of -100 means all cells are dead at the end of the experiment.\nNCI-60 Human Tumor Cell Lines Screen was performed using the standard one-dose NCI protocol, which is described in more detail at https://dtp.cancer.gov/discovery_development/nci-60/default.htm.\nCompounds with GIPRCNT values below 10 were considered active. Activity score was based on GIPRCNT using the following formula: […]\nScore is 0 for GIPRCNT values of 100 or above, 50 for GIPRCNT values of 0, and 100 for GIPRCNT values of -100.", "values": [
      {"compound": "COc1cc2nc(Cl)nc(Nc3cccc(C(=O)/C=C/c4ccc(F)cc4)c3)c2cc1OC", "growth": "-41.2% (active)"},
      {"compound": "CCCCCCCN(CCCCCCC)C(=N)c1ccnc2ccccc12", "growth": "-83.7% (active)"},
      {"compound": "CCC(=O)c1c(C)[nH]c(C)c1C", "growth": "47.2% (inactive)"},
      {"compound": "Cn1cc(-c2nc(-c3c[nH]c4ncccc34)cs2)c2ccccc21", "growth": "76.9% (inactive)"},
      {"compound": "CCCCC(=O)OC1CCCCC1C", "note": "(stereo not given)", "growth": "81% (inactive)"},
      {"compound": "Clc1ccc(Cn2cc(-c3nc4ccc(Br)nc4n3Cc3ccc(Cl)cc3)c3cccnc32)cc1", "growth": "84.1% (inactive)"},
      {"compound": "Fc1ccc(Nc2ccc3c(OCCCN4CCOCC4)cccc3n2)cc1F", "growth": "78.5% (inactive)"},
      {"compound": "N#CC1C(=N)Cc2ccccc2-c2ccccc21", "note": "(stereo not given)", "growth": "33.1% (inactive)"},
      {"compound": "COc1ccc(C(=O)c2ccc(C)cc2)c(OC)c1OC", "growth": "58.4% (inactive)"},
      {"compound": "Cn1cc(-c2csc(-c3cn(CCCN4CCCCC4)c4ccccc34)n2)c2cccnc21", "growth": "-95% (active)"},
      {"compound": "C=C(C)[C@@H]1CC[C@]2(C(=O)N3CCN(C)CC3)CC[C@]3(C)[C@H](CC[C@@H]4[C@@]5(C)C/C(=C/c6ccc(C(F)(F)F)cc6)C(=O)C(C)(C)[C@@H]5CC[C@]43C)[C@@H]12", "growth": "89.8% (inactive)"},
      {"compound": "NCCn1cc(-c2nc(-c3c[nH]c4ncccc34)cs2)c2cc(F)ccc21", "growth": "61.4% (inactive)"},
      {"compound": "CC(C)(C)n1cc(-c2ccnc(NCCCNS(=O)(=O)c3ccc(Cl)cc3)c2)c(-c2cccc(F)c2)n1", "growth": "51.9% (inactive)"},
      {"compound": "CC[C@]12C=CCN3CC[C@@]4(c5cc([C@H]6CCC(=O)N6)c(OC)cc5N(C)[C@H]4[C@@](O)(C(=O)OC)[C@@H]1OC(C)=O)[C@@H]32", "growth": "100% [2.5 µM] (inactive)"},
      {"compound": "Nc1c(Cl)cc(N=Nc2ccccc2)cc1Cl", "growth": "67.4% (inactive)"},
      {"compound": "O=C1/C(=C\\c2ccc(Br)o2)SC(=S)N1CCc1ccc(O)cc1", "growth": "77.7% (inactive)"},
      {"compound": "COc1ccc(-c2cc(=O)oc3ccc(Cl)cc23)cc1F", "growth": "5.47% (active)"},
      {"compound": "CCCCCC1CCCCN1C(=O)OCC", "note": "(stereo not given)", "growth": "93.6% (inactive)"},
      {"compound": "N=C(N)N=Nc1ccc(O)cc1", "growth": "48% [100 µM] (inactive)"},
      {"compound": "CCCCC[C@H]1C/C=C2/C(=O)C(Cl)=C[C@@H]2C/C=C\\CCCC(=O)O[C@@H](CCCCC)C/C=C2/C(=O)C(Cl)=C[C@@H]2C/C=C\\CCCC(=O)O1", "growth": "-98.7% (active)"},
      {"compound": "CCCCCCCCNc1cccc2c1C(=O)c1ccccc1C2=O", "growth": "103% (inactive)"},
      {"compound": "C=C(C)[C@@H]1CC[C@]2(C(=O)N3CCCNCC3)CC[C@]3(C)[C@H](CC[C@@H]4[C@@]5(C)CCC(=O)C(C)(C)[C@@H]5CC[C@]43C)[C@@H]12", "growth": "71.6% (inactive)"},
      {"compound": "Cc1ccnc2c(OCc3ccccc3)cccc12", "growth": "92.4% (inactive)"},
      {"compound": "CCOC(=O)N1CCN(CCCCOc2ccc(C(C)(C)CC)cc2)CC1", "growth": "70.8% (inactive)"},
      {"compound": "COc1ccc2c(c1)c(-c1nc(-c3c[nH]c4ncccc34)cs1)cn2CCN", "growth": "53.5% (inactive)"},
      {"compound": "CCc1ccccc1NC(=O)c1sc2nc3c(cc2c1N)CCCC3", "growth": "18.7% (inactive)"},
      {"compound": "COc1ccc(OC)c(-c2c(C#N)c(-c3ccco3)nc3c2c(-c2ccccc2)nn3-c2ccccc2)c1", "growth": "87.8% (inactive)"},
      {"compound": "CN(C)CCCCC(C(=O)CBr)(c1ccccc1)c1ccccc1", "growth": "-60.1% (active)"},
      {"compound": "O=C1NC(=Nc2ccc(S(=O)(=O)Nc3nccs3)cc2)S/C1=C\\c1coc2ccccc2c1=O", "growth": "104% (inactive)"},
      {"compound": "O=C(O)c1cccc2c1C(=O)N(c1ccc3c(c1)Cc1ccccc1-3)C2=O", "growth": "112% (inactive)"},
      {"compound": "Cc1c(C)c2c(c(C)c1NC(=O)CCCCCCC(=O)O)CCC(C)(CCCC(C)CCCC(C)CCCC(C)C)O2", "note": "(stereo not given)", "growth": "22.7% (inactive)"},
      {"compound": "COc1cccc(-c2nn(-c3ccccc3)cc2-c2ccnc(NCCNS(=O)(=O)c3ccc(Cl)cc3)c2)c1", "growth": "20.6% (inactive)"},
      {"compound": "COc1ccc(OCC(CO)N2CCN(c3ccccc3)CC2)cc1", "note": "(stereo not given)", "growth": "95.7% (inactive)"},
      {"compound": "Cc1cc(Cl)nc(N(CCCNc2ccnc3cc(Cl)ccc23)Cc2ccco2)n1", "growth": "3.68% (active)"},
      {"compound": "COc1ccc(NC(=S)N/N=C/c2ccccc2SSCCC(=O)OC[C@H]2O[C@H](O)[C@H](O)[C@@H](O)[C@@H]2O)cc1", "growth": "72.9% (inactive)"},
      {"compound": "COc1ccc(-c2cc(/C=C/C(=O)c3ccc(N)cc3)[nH]n2)cc1", "growth": "8.45% (active)"},
      {"compound": "Cc1ccncc1C(=O)O", "growth": "107% (inactive)"},
      {"compound": "Cn1cc(-c2nc(-c3cn(C)c4ncccc34)cs2)c2cc(F)ccc21", "growth": "18.6% (inactive)"},
      {"compound": "O=[N+]([O-])c1ccc(/C=N\\Nc2ccccc2)cc1", "growth": "66.3% (inactive)"},
      {"compound": "Cc1ccc(-c2ccc(/C=C(\\C#N)c3nc(-c4ccco4)cs3)o2)cc1", "growth": "98% (inactive)"}
    ]}
  ]
}
